Experimental findings from PubChem BioAssay (NCATS) are described below.

Experiment [1] is described as follows: qHTS profiling for inhibitors of Plasmodium falciparum (3D7) proliferation (AID 743322).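 Also: infected erythrocytes exposed to compound for 72 h before lysis; 100% = DMSO vehicle wells and 0% = 0.29 µM artemisinin.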 Conditions: P. falciparum 3D7 proliferation; at 28.7 µM (top of the series). The method in brief:
(§1)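 Erythrocytes infected with P. falciparum (0.3% parasitemia, 2.5% hematocrit) incubated with compounds 72 h at 37 C, 5% CO2. Lysis with saponin/Triton buffer containing SYBR Green I, overnight at room temperature in the dark; DNA fluorescence (485/535 nm) normalised to 0.29 uM artemisinin and DMSO.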
In general terms: Quantitative high-throughput screening tests each substance at several concentrations.

The nature of experiment [2]: qHTS profiling for inhibitors of Plasmodium falciparum (DD2) proliferation (AID 743323). The conditions noted are these: lower = more inhibition; at 28.7 µM (top of the series). The method in brief:
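SYBR Green fluorescence (ex 485, em 535 nm) of lysed cultures gives parasite DNA content; wells normalized to artemisinin (0.29 uM) and DMSO controls. Infected red cells: 0.3% parasitemia, 2.5% hematocrit, 72 h, 37 C.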

A short description of experiment [3]: qHTS profiling for inhibitors of Plasmodium falciparum (HB3) proliferation (AID 743324; active = well fitted curve in the direction sought with a large enough effect; an effect the other way counts as inactive or inconclusive;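 also: 100% = DMSO vehicle wells and 0% = artemisinin-treated control wells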). The conditions noted are these: Plasmodium falciparum HB3 blood-stage proliferation; at 28.7 µM (top of the series). The essentials: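 P. falciparum HB3 grown in erythrocytes (0.3% parasitemia, 2.5% hematocrit final) with compound for 72 h at 37 C, 5% CO2. Parasite DNA detected by SYBR Green after saponin/triton lysis overnight; normalized to 0.29 uM artemisinin and DMSO.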

Experiment [4] is described as follows: qHTS profiling of the MIPE4 collection as inhibitors of Plasmodium falciparum (DD2) proliferation (AID 743345). Conditions: P. falciparum Dd2 in erythrocytes, SYBR Green DNA, 72 h; at 28.5 µM (top of the series) unless noted. The essentials:
as §1

Experiment [5] in a line: qHTS profiling of the MIPE4 collection as inhibitors of Plasmodium falciparum (DD2) proliferation (Rep 2) (AID 743346). The conditions noted are these: P. falciparum Dd2 in erythrocytes, SYBR Green DNA, 72 h; at 28.5 µM (top of the series) unless noted. The essentials:
as §1

A short description of experiment [6]: qHTS profiling of the MIPE4 collection as inhibitors of Plasmodium falciparum (HB3) proliferation (AID 743347).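 Also: plate controls were DMSO vehicle wells for no effect and artemisinin wells for full effect.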 The conditions noted are these: P. falciparum HB3 in erythrocytes, SYBR Green DNA, 72 h; at 28.5 µM (top of the series) unless noted. The essentials: as §1
Experiment [7] is described as follows: High-throughput drug toxicity screening in the BPDCN cell line Gen2.2 (AID 1224824).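 Also: cells exposed to compounds for 48 h before reading.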 The conditions noted are these: Gen2.2 BPDCN cells; at 45.8 µM (top of the series) unless noted. The method in brief:
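Gen2.2, 500 cells/well, phenol red-free RPMI/10% FBS/Pen-Strep; 48 h cpd, 37 °C/5% CO2; CTG lum, 15 min RT. Norm: DMSO = 100%, bortezomib 9.2 uM final = 0%.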

Experiment [8] can be described thus: High-throughput drug toxicity screening in the BPDCN cell line Cal-1 (AID 1224825). The conditions noted are these: Cal-1 BPDCN cell viability, qHTS; at 45.8 µM (top of the series) unless noted. The method in brief: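 Exponentially growing Cal-1 cells, 500 per well in phenol red-free RPMI with 10% FBS, were exposed to compounds for 48 h at 37 °C, 5% CO2. Viability was read by CellTiter-Glo luminescence and normalised to DMSO (100%) and 9.2 uM bortezomib (0%).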

A short description of experiment [9]: qHTS assay for measurement of the activity of small molecule inhibitors on Zika virus induced Caspase-3 activity in human iPSC derived neural progenitor cells (hNPCs) (AID 1224857; active = well fitted curve in the direction sought with a large enough effect; an effect the other way counts as inactive or inconclusive; also: nearly all actives have a fitted effect of over 65% in size; also: potency is read from the fitted curve at half-maximal effect). The essentials: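 Cells were plated at 350 per well and grown 16 to 20 hours. Compound pretreatment lasted one hour, after which ZIKV (2 FFU/cell) was added for 6 hours. Percent inhibition was normalized between uninfected and infected controls.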

A short description of experiment [10]: qHTS Screen of the MIPE 4.0 Collection Against Ewings Sarcoma (TC71) (AID 1259253; active = well fitted curve in the direction sought with a large enough effect; an effect the other way counts as inactive or inconclusive; also: nearly all actives have a fitted effect of over 40% in size; also: potency is read from the fitted curve at half-maximal effect). The method in brief: (§2)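 Measured: ATP luminescence (CellTiter-Glo) 10 min after reagent addition, following 48 h drug treatment. Relative luciferase units converted to percent activity, with no-cell wells as full and DMSO wells as zero inhibition.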
Experiment [11] can be described thus: qHTS assay for measurement of the activity of small molecule inhibitors on Zika virus induced Caspase-3 activity in human astrocytoma cells (AID 1224859; active = well fitted curve in the direction sought with a large enough effect; an effect the other way counts as inactive or inconclusive;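 also: plate controls were ZIKV-infected untreated cells for no effect and uninfected cells for full effect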). The method in brief:
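Percent inhibition of virus-induced caspase-3/7 signal is calculated against uninfected and ZIKV-infected control cells. Cells are SNB-19, infected at 2 FFU/cell for 6 h after 1 h compound exposure.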

Experiment [12] in a line: qHTS profiling of the MIPE4 collection as inhibitors of Plasmodium falciparum (3D7) proliferation (AID 743344).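 Also: scaled between DMSO vehicle wells and 0.29 µM artemisinin as full inhibition.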 Conditions: P. falciparum 3D7 in erythrocytes, SYBR Green DNA fluorescence, 72 h; at 28.5 µM (top of the series) unless noted. The method in brief: as §1
The nature of experiment [13]: qHTS Screen of the MIPE 4.0 Collection Against Ewings Sarcoma (RDES) (AID 1259252; active = well fitted curve in the direction sought with a large enough effect; an effect the other way counts as inactive or inconclusive; also: nearly all actives have a fitted effect of over 35% in size; also: potency is read from the fitted curve at half-maximal effect). The method in brief: as §2
Experiment [14] can be described thus: qHTS Screen of the MIPE 4.0 Collection Against Ewings Sarcoma (EW8) (AID 1259255; active = well fitted curve in the direction sought with a large enough effect; an effect the other way counts as inactive or inconclusive; also: nearly all actives have a fitted effect of over 35% in size; also: potency is read from the fitted curve at half-maximal effect;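 as to viability: 100% = DMSO-treated cells and 0% = medium-only wells without cells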). The essentials: as §2

Records with an inconclusive call do not appear. Active and inactive are the calls of the source. Unless noted, no rule for the calls is given here.

Consider `COc1cc2ncnc(-n3nc(-c4ccccn4)nc3N)c2cc1OC`, for which the remaining parasite growth % (stronger effect = lower value) in experiment [1] turned out to be 68.8%. Further, in [2], the activity, percent of control turned out to be 96.4%. This compound had a remaining proliferation (% of control), lower = more inhibition in experiment [3] of 74%. For the same compound, the parasite growth remaining, % of DMSO control (lower = more inhibition) in experiment [4] worked out at 31.2%. Also, the parasite growth, % of control (lower = inhibition) in experiment [5] was 11.1%. The same compound displayed a growth, % of control in [6] of 6.36%. For the same compound, the cell viability, % of control (lower = more cytotoxic) in [7] was found to be 59.8%. For the same compound, the viability (% of control) in [8] was found to be 46.1%. The Potency result in experiment [9] is “inactive”. The Potency in experiment [10] is 18.7 µM (active).

For `NC(=O)NN=Cc1ccc([N+](=O)[O-])o1`, in experiment [5], the parasite growth, % of control (lower = inhibition) worked out at 14.3%. Besides, in experiment [6], the growth, % of control came out at 13.3%. Besides, the cell viability, % of control (lower = more cytotoxic) in experiment [7] turned out to be 172%. The viability (% of control) in experiment [8] stood at 72.8%. Also, the Potency entry in [9] and in [11] was “inactive” each time.

In the case of `CC(=O)O[C@]1(C(C)=O)CC[C@@H]2[C@@H]3C[C@H](C)C4=CC(=O)CC[C@]4(C)[C@H]3CC[C@@]21C`, the parasite growth remaining, % of DMSO control (lower = more inhibition) in experiment [4] turned out to be 89%. Moreover, the parasite growth, % of control (lower = inhibition) in experiment [5] is 22%. In experiment [6], this compound showed a growth, % of control of 16.6%. Besides, the cell viability, % of control (lower = more cytotoxic) in experiment [7] was determined as 75.1%. Also, the viability (% of control) in experiment [8] was determined as 95.7%. The Potency result in [9] and in [11] was “inactive” in each case.

`CC(C)(C)COc1ccc(-n2cc(C(=O)O)cn2)cc1C#N` gave a remaining parasite growth % (stronger effect = lower value) in experiment [1] of 28.3%. Moreover, the activity, percent of control in [2] came to 88.8%. In [3], this compound gave a remaining proliferation (% of control), lower = more inhibition of 91.7%. The compound further showed a parasite growth, % of DMSO control in experiment [12] of 75%. Besides, the parasite growth remaining, % of DMSO control (lower = more inhibition) in [4] stood at 90.1%. Also, the cell viability, % of control (lower = more cytotoxic) in experiment [7] is 112%. For the same compound, the viability (% of control) in experiment [8] was determined as 106%. Also, the Potency in experiment [9] was 14.8 µM (active). Further, the Potency result in experiment [13], in experiment [10] and in experiment [14] was “inactive” each time.

As for `COc1ccc(-c2coc3cc(O)ccc3c2=O)cc1`, the parasite growth remaining, % of DMSO control (lower = more inhibition) in experiment [4] was determined as 8.21%. Moreover, the parasite growth, % of control (lower = inhibition) in experiment [5] stood at 96.3%. For the same compound, the growth, % of control in [6] amounted to 92.8%. In experiment [7], the cell viability, % of control (lower = more cytotoxic) turned out to be 191%. Moreover, the viability (% of control) in [8] came out at 109%. Further, in [9], the Potency was 18.7 µM (active). Further, the Potency entry in experiment [13], in experiment [10] and in experiment [14] was “inactive” throughout.

`Cc1ccc(Nc2cc(-c3cccc(N4C(=O)c5ccccc5C4=O)c3)ncn2)cc1NS(C)(=O)=O`: in experiment [4], the parasite growth remaining, % of DMSO control (lower = more inhibition) was 83.3%. For the same compound, in experiment [7], the cell viability, % of control (lower = more cytotoxic) came out at 52.3%. The viability (% of control) in [8] was 13.1%. Also, the Potency result in [9] and in experiment [11] was “inactive” throughout.

Consider `Cn1cc(C=C2C(=O)Nc3cccnc32)c2ccccc21`, for which, in experiment [4], the parasite growth remaining, % of DMSO control (lower = more inhibition) worked out at 82.2%. Further, the growth, % of control in experiment [6] was found to be 2.02%. Also, in experiment [7], the cell viability, % of control (lower = more cytotoxic) is 111%. In addition, the viability (% of control) in experiment [8] stood at 63.5%. In addition, the Potency result in experiment [9] and in experiment [10] was “inactive” throughout.

`C=C1C(=O)OC2C=C(C)CCC=C(C)CCC12` (centres undefined) gave a parasite growth, % of DMSO control in experiment [12] of 238%. In addition, the parasite growth remaining, % of DMSO control (lower = more inhibition) in experiment [4] was determined as 104%. For the same compound, the parasite growth, % of control (lower = inhibition) in [5] worked out at 108%. In [6], this compound gave a growth, % of control of 559%. The cell viability, % of control (lower = more cytotoxic) in experiment [7] was 10.5%. The viability (% of control) in [8] was determined as 11.5%. In addition, in experiment [9], the Potency result is “inactive”. In [14], the Potency is 23.5 µM (active).

Compound `CCc1ccc(C=C2SC(=S)NC2=O)cc1` registered a parasite growth, % of DMSO control in experiment [12] of 77.1%. In [4], the parasite growth remaining, % of DMSO control (lower = more inhibition) turned out to be 93.8%. In experiment [5], the parasite growth, % of control (lower = inhibition) is 115%. In addition, the cell viability, % of control (lower = more cytotoxic) in experiment [7] worked out at 159%. Moreover, the viability (% of control) in experiment [8] worked out at 83.2%. Moreover, in experiment [9], the Potency is 20.9 µM (active). Moreover, the Potency entry in experiment [13], in [10] and in [14] was “inactive” in each case.

Consider `COc1ccc(-c2cc(=O)c3c(O)cc(O)cc3o2)cc1O`, for which the parasite growth, % of DMSO control in experiment [12] was 30.9%. In addition, the growth, % of control in [6] was found to be 67.5%. Besides, in experiment [7], the cell viability, % of control (lower = more cytotoxic) is 97.2%. Further, the viability (% of control) in experiment [8] was determined as 16.3%. The Potency in experiment [9] is 18.7 µM (active); in [13] it was 5.26 µM (active); in experiment [10] it was 9.35 µM (active); in experiment [14], 13.2 µM (active).
